Data as given in PubChem BioAssay AID624296 (National Center for Advancing Translational Sciences (NCATS), 2012).
The campaign covered roughly 350,000 compounds. About 9,900 (2.8%) were called active. A call without a number means that no potency is given here. About 15% were inconclusive and are not listed. Calls follow the shape of the dose curve; as a rule, active = well fitted activation curve with a large enough effect; inconclusive = small, poorly fitted or top-dose-only effect; inactive = no such curve, though single readings can be large or run the other way. Only a selection was taken, and actives are over-represented in it overall.

Assay: A quantitative high throughput screen for small molecules that induce DNA re-replication in MCF 10a normal breast cells. Also: nearly all actives have a fitted effect of over 50% in size.
Details: MCF 10A DNA re-replication, Hoechst nuclear intensity, 48 h; series mostly up to 46.1 µM
Potency is read from the fitted curve at half-maximal effect.

Row | Compound | Potency
1 | CC(=O)Nc1ccc(SC[C@H](Cc2ccccc2)N2CC[C@@H](C)CCC2=O)cc1 | inactive
2 | CCN(CC)CCNC(=O)c1ccc(NC(=O)c2cc(-c3ccncc3)nc3ccccc23)cc1 | inactive
3 | CC(=O)Nc1ccc(NC(=O)CN2CCCC(C)C2)c(Cl)c1 (stereo not given) | inactive
4 | CCN([C@H](CO)C(C)C)S(=O)(=O)c1ccccc1Br | inactive
5 | CC(=O)NC1=NN(C(C)=O)C(C)(c2ccc(Cl)s2)S1 (stereo not given) | 8.2 µM (active)
6 | Cc1cc(NC(=O)C(C)SCC(=O)Nc2cccc(S(=O)(=O)N3CCCCCC3)c2)no1 (stereo not given) | inactive
7 | COc1ccc(/C=N/S(=O)(=O)c2ccccc2)cc1OC | inactive
8 | CCOc1ccc(C(=O)NCC(=O)N2CCN(c3ccc(C(F)(F)F)cn3)CC2)cc1 | inactive
9 | CCN(CC(=O)Nc1ccc(OC)cc1)C(=O)CSCc1ccc(C)cc1 | inactive
10 | CCOC(=O)C1(Cc2cccc(OC)c2)CCN(Cc2csc(C(C)=O)c2)CC1 | 8.2 µM (active)
11 | S=c1[nH]c(-c2cccs2)cn1-c1ccccc1 | inactive
12 | Cc1ccc(Cn2c(=N)c(S(=O)(=O)c3ccc(C)cc3)cc3c(=O)n4ccccc4nc32)cc1 | 5.8 µM (active)
13 | C#CCOCCOCCOCCNc1nc(N2CCN(C(=O)Cn3cc(CCO)nn3)CC2)nc(N2CCN(C(=O)[C@H](CCCCN)n3cc(CCCC)nn3)CC2)n1 | inactive
14 | CC[C@]12c3[nH]c4ccc(OC)cc4c3CCN1C(=O)C(CC(=O)NCc1ccco1)C[C@@H]2C(=O)N1CCN(C(=O)C2CC2)CC1 (stereo not given in full) | inactive
15 | COc1cc2c(cc1CNC[C@H]1O[C@@H](n3cnc(C(N)=O)n3)[C@H](O)[C@@H]1O)OCO2 | inactive
16 | Cc1cccn2c(=O)c3cc(C(=O)NC4CCCCC4)sc3nc12 | inactive
17 | COc1ccc(S(=O)(=O)N2CCOCC2)cc1NC(=O)CSc1cc(C)ccc1C | inactive
18 | CC(=O)c1c(OCC(=O)N(C)C2CCCCC2)ccc2c(C)cc(=O)oc12 | inactive
19 | COc1ccccc1N1CCN(CC(=O)Nc2ccnn2C2CCCC2)CC1 | inactive
20 | Cc1cccc(NC(=O)c2cc([N+](=O)[O-])ccc2N2CCN(C)CC2)c1 | inactive
21 | Cc1ccc(N/C=C/C(=O)c2ccccc2)cc1C | inactive
22 | COc1ccc(CCc2nc(-c3cccs3)no2)cc1 | inactive
23 | C(=N/Nc1cc(N2CCOCC2)nc(N2CCOCC2)n1)/c1ccccc1 | 23.1 µM (active)
24 | COc1ccc(N2CCN(C(CNS(=O)(=O)c3ccc(C)cc3)c3ccccc3)CC2)cc1 (stereo not given) | inactive

Row | Compound | Potency
25 | CC(C)c1ccc(OCC(O)CN2CCN(c3ccccn3)CC2)cc1 (stereo not given) | 16.4 µM (active)
26 | COc1cc(OC)cc(-c2c(C#Cc3ccsc3)c3cc(-c4ccc(SC)cc4)ccc3n2C)c1 | inactive
27 | CCOc1ccc(-c2n[nH]c(C)c2-c2ccccn2)c(O)c1 | inactive
28 | COCC(=O)Nc1ccc(Br)cc1 | inactive
29 | COc1ccccc1C(=O)N(C1=NC(C)CS1)c1ccc(Cl)cc1 (stereo not given) | inactive
30 | Cc1nn(-c2ncccn2)c2c1C(=O)CC(C)(C)C2Br (stereo not given) | inactive
31 | COc1cc(NC(=O)c2ccccc2NS(=O)(=O)c2ccc(Cl)s2)cc(OC)c1 | 14.6 µM (active)
32 | CCC(C(=O)N1CCN(S(=O)(=O)c2sc(C(=O)O)c(C)c2C(=O)O)CC1)c1ccccc1 (stereo not given) | inactive
33 | O=C(COC(=O)c1cc(S(=O)(=O)N2CCOCC2)ccc1Cl)NCCc1ccccc1 | inactive
34 | COc1cc(Cl)ccc1OCc1cc(C(=O)N2CC[C@@H]3CCCC[C@H]3C2)no1 | 16.4 µM (active)
35 | Cc1c(NC(=O)C(C)OC(=O)c2ccccc2O)c(=O)n(-c2ccccc2)n1C (stereo not given) | inactive
36 | CCCN=C1N(C)C[C@@H]2[C@@H]3C(=O)N(Cc4ccccc4)C(=O)[C@@H]3[C@](C)(C(=O)OC)N12 | inactive
37 | O=c1[nH]c2c(c(=O)n1-c1ccccc1)CCO2 | inactive
38 | CN1C(c2ccc(F)cc2)=CS/C1=C(/C#N)c1nnc2n1-c1ccccc1SC2 | inactive
39 | CC(NC(=O)CN(C)S(=O)(=O)c1ccc(F)cc1)C1CC2CCC1C2 (stereo not given) | inactive
40 | CC1CC(=NNC(=O)C2COc3ccccc3O2)CC(C)(C)C1 (stereo not given) | inactive
41 | CC(C)=CCc1ccc(O)c(=O)cc1C(C)C | 20.6 µM (active)
42 | CC1CCCN(CC(=O)Nc2cc(Cl)ccc2Oc2ccccc2)C1 (stereo not given) | 18.4 µM (active)
43 | CCOc1cc(N2CCOCC2)c(OCC)cc1NC(=O)COc1cccc2cccnc12 | 15.8 µM (active)
44 | CCC(=O)Nc1sc(C(=O)N2CCCCC2)c(C)c1C#N | inactive
45 | COc1cc2c(cc1OC)CN(C(C)C(=O)Nc1cccc(S(=O)(=O)N3CCOCC3)c1)CC2 (stereo not given) | inactive
46 | CC(=O)Oc1ccc(C(C)=O)c2c1OCCO2 | inactive
47 | Cc1ccsc1C(=O)N/N=C/c1ccc([N+](=O)[O-])cc1 | inactive
48 | O=C(NNc1ccccc1Cl)C(O)(c1cccc(C(F)(F)F)c1)c1cccc(C(F)(F)F)c1 | 16.4 µM (active)

Row | Compound | Potency
49 | Cc1cccc(NC(=O)C2CCCN2S(=O)(=O)c2ccc(F)cc2)c1C (stereo not given) | inactive
50 | CC(=O)N1CCc2c(sc(NC(=O)CCS(=O)(=O)c3ccc(C)cc3)c2C(N)=O)C1 | 3.26 µM (active)
51 | Cc1sc2ncnc(N3CCC(C(=O)Nc4ccc(F)cc4Cl)CC3)c2c1C | inactive
52 | Cc1ccccc1SCC(=O)OCC(=O)N1CC(=O)Nc2ccccc21 | inactive
53 | CCCCNCCS(=O)(=O)NCc1ccccc1 | inactive
54 | CC1CCc2c(sc3nc4n(c(=O)c23)CCS4)C1 (stereo not given) | inactive
55 | CCOc1cc(-c2cc(-c3ccc(NC(C)=O)cc3)nc(N)c2C#N)ccc1O | 18.4 µM (active)
56 | O=C(NCC1(N2CCCCC2)CCCCC1)c1cccc(S(=O)(=O)Nc2ccccc2Cl)c1 | inactive
57 | Cc1ccc(Nc2c(O)nc[nH]c2=O)cc1C | inactive
58 | O=C1CC2(CCCC2)C(=O)N1CN1CCN(S(=O)(=O)c2ccc(F)cc2F)CC1 | inactive
59 | Cc1ccc(-c2nnc(-c3ccc(NC(=O)c4cccs4)cc3)o2)cc1 | inactive
60 | COc1cc(C)ccc1OCC(=O)OCC(=O)c1ccc[nH]1 | inactive
61 | CCOC(=O)CCCCCC(=O)Nc1ccc2c(c1)CC(=O)N([C@@H](C)CO)C[C@H](C)[C@@H](CN(C)Cc1ccccc1)O2 | inactive
62 | Cc1ccc(NC(=O)C/C(N)=N/O)cc1Cl | inactive
63 | O=C(O)/C=C/C(=O)Nc1ccc(F)cc1F | inactive
64 | CC1=CC(=NNS(=O)(=O)c2ccc([N+](=O)[O-])cc2)CC(C)(C)C1 | inactive
65 | Cc1ccc(NS(=O)(=O)c2ccc(C)c(NC(=O)COc3ccc4ccccc4c3)c2)c(C)c1 | inactive
66 | CC(NC(=O)c1ccccc1)C(=O)OCC(=O)Nc1cccc(S(=O)(=O)N2CCCC2)c1 (stereo not given) | inactive
67 | O=C(Nc1ccncc1)c1cc(-c2ccccn2)nc2ccc(Br)cc12 | inactive
68 | CC(C#N)(NC(=O)CN1CCN(S(=O)(=O)c2cc(C(F)(F)F)ccc2Cl)CC1)C1CC1 (stereo not given) | inactive
69 | O=C(Nc1c[nH]c(=O)[nH]c1=O)OCc1ccccc1 | inactive
70 | O=C(c1cn(-c2ccccc2)nc1-c1cc2ccccc2oc1=O)N1CCOCC1 | inactive
71 | Cc1ccc(S(=O)(=O)N(C)C)cc1NC(=O)CN1c2cccc3cccc(c23)S1(=O)=O | inactive
72 | N#Cc1c(C(F)(F)F)cc(-c2ccc(Cl)cc2)nc1SCC(=O)O | inactive

Row | Compound | Potency
73 | Cc1cc(C(=O)N/N=C/c2ccccc2[N+](=O)[O-])c(C)o1 | inactive
74 | CC1CC(C)CN(C(=O)COC(=O)c2ccc3ncsc3c2)C1 (stereo not given) | inactive
75 | CCN1C[C@@H]2[C@@H]3C(=O)N(C)C(=O)[C@@H]3[C@](C)(C1=O)N2C(=O)c1ccccc1 | inactive
76 | CC(=O)Nc1cccc(C(=O)Nc2nc(C)cs2)c1 | inactive
77 | O=C(COC(=O)COc1cc(Cl)c(Cl)cc1Cl)NC1CC1 | inactive
78 | Cc1csc(NC(=O)C2CCN(S(=O)(=O)c3ccccc3)CC2)n1 | inactive
79 | CC1CCC(CN2CCN=C2N(C)C)CC1 (stereo not given) | inactive
80 | CCN=C1SC(CC(=O)Nc2ccc(C)cc2)C(=O)N1CC (stereo not given) | inactive
81 | Cc1cc(C)c2c(=O)[nH]c(SCC(=O)Nc3ccc(Br)cc3)nc2n1 | 11.6 µM (active)
82 | C/C(=N\Nc1ccccc1)c1cccs1 | inactive
83 | COc1ccc(C(CNC(=O)c2cc(S(=O)(=O)Nc3cccc(C)c3)ccc2C)N2CCCC2)cc1 (stereo not given) | inactive
84 | Cn1c(CO)cnc1SCc1ccccc1 | inactive
85 | CC(=O)Nc1ccc(S(=O)(=O)Nc2ccc(N3CCCCC3)cc2)cc1 | inactive
86 | Cc1ccc(CNC(=O)CCNC(=O)Cn2ccc3ccccc3c2=O)cc1 | inactive
87 | c1ccc(-c2c[nH]c(-c3ccccc3)c2)cc1 | inactive
88 | COc1cc(/C=N/NC(=O)Nc2ccccc2)ccc1OCCOc1ccccc1C | 1.16 µM (active)
89 | O=C(NCc1ccccc1)C(=O)NCC1OCCN1S(=O)(=O)c1ccc(Br)cc1 (stereo not given) | inactive
90 | COC(=O)Cc1c(-c2[nH]c3ccccc3c2CC(=O)OC)[nH]c2ccccc12 | inactive
91 | CCn1c(=O)cc(SCC(=O)NCCC2=CCCCC2)c2ccccc21 | inactive
92 | CC(CC(=O)Nc1ccccc1)n1ccnc1 (stereo not given) | 0.92 µM (active)
93 | COc1ccc(CNC(=O)COC(=O)c2ccc(C)c(S(=O)(=O)N3CCOCC3)c2)cc1OC | inactive
94 | COc1ccc(CNC(=O)c2cc3c(=O)n4ccccc4nc3n(CC3CCCO3)c2=N)cc1 (stereo not given) | 9.2 µM (active)
95 | Cc1nc(-c2ccc(F)cc2)c(CC(=O)N(C)CC(=O)Nc2c(C)cccc2C)s1 | inactive
